Results filed as inconclusive are left out. Values without a mark were called inactive. Activity calls are given as the source filed them. Unless noted, calls come from the whole dose curve; as a rule, active = well fitted curve in the direction sought with a large enough effect in the repeat runs; inconclusive = weak or mixed curves; inactive = no such curve, though single readings can be large; an effect the other way counts as inactive or inconclusive.

The values that follow come from PubChem BioAssay (Tox21).

The target of test [1] is Retinoic acid receptor RXR-alpha (Homo sapiens) (UniProt P19793). The experiment in a line: qHTS assay to identify small molecule agonists of the RXR signaling pathway (AID 1159527; calls by dose curve; note: nearly all actives have a fitted effect of over 35% in size). The procedure, abridged: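 Agonist mode; 9-cis retinoic acid positive control. HEK 293T UAS-bla reporter cells, 2% charcoal-stripped FBS, 16 hr compound exposure at 37 C/5% CO2. LiveBLAzer B/G FRET substrate 2 hr RT; ex 405, em 460/530 nm.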
Sequence of Retinoic acid receptor RXR-alpha (Homo sapiens) (P19793 whole entry, looked up): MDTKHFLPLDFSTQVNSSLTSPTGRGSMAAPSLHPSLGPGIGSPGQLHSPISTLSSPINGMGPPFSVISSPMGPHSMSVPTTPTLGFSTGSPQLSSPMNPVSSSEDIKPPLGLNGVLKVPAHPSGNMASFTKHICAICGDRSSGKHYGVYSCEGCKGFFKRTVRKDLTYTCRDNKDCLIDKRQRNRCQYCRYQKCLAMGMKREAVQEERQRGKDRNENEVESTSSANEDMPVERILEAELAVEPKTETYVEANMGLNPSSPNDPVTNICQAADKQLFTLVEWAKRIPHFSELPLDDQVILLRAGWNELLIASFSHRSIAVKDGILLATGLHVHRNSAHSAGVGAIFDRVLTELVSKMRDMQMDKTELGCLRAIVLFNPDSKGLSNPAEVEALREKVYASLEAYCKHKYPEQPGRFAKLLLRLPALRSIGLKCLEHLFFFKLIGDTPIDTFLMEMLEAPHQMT
On the technique in general: qHTS replaces the single test concentration by a dilution series.

The nature of test [2]: qHTS assay to identify small molecule agonists of the RXR signaling pathway - cell viability counter screen (AID 1159529). Note: series mostly up to about 77 µM; nearly all actives have a fitted effect of over 50% in size. The procedure, abridged:
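Luminescence from CellTiter-Glo (30 min, RT) measured viability in the same wells as the beta-lactamase reporter readout. Cells: GeneBLAzer RXR-alpha HEK 293T, 2% charcoal-stripped FBS. Compound exposure 16 hr, 37 C.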

Test [3] can be described thus: qHTS assay to identify small molecule antagonists of the retinoid acid receptor (RAR) signaling pathway - cell viability counter screen (AID 1159551). Note: nearly all actives have a fitted effect of over 35% in size. Summed up:
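Cytotoxicity counter screen in C3RL4 cells: 6 h compound exposure with 1 uM retinol (final), viability from cellular ATP by luminescence.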

Test [4] can be described thus: qHTS assay to identify small molecule agonists of the retinoic acid receptor (RAR) signaling pathway (AID 1159553). Note: potency is the fitted concentration of half-maximal effect. Summed up:
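Agonist activity was scored in C3RL4 cells bearing a retinoic acid response element luciferase construct. Cells were treated with compounds for 6 hr at 37 C, and luciferase signal was measured as luminescence.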

A short description of test [5]: qHTS assay to identify small molecule antagonists of the estrogen related receptor (ERR) signaling pathway from Tox21 library - cell viability counter screen (AID 1224834). Note: nearly all actives have a fitted effect of over 30% in size. The procedure, abridged: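 Cytotoxicity of test substances is gauged in the same ERR cells used for the antagonist screen, after 17.5 h of compound treatment at 37 C, by CellTiter-Fluor fluorescence measured after 30 min.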

For test [6], the target named is Luciferin 4-monooxygenase (Photinus pyralis) (UniProt P08659). In words: qHTS assay to identify small molecule inhibitors of firefly luciferase (AID 1224835). Note: nearly all actives have a fitted effect of over 25% in size. Note: potency is the fitted concentration of half-maximal effect. Summed up: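 Biochemical qHTS: compounds run as interplate titrations against purified firefly enzyme, with D-luciferin and ATP each at its KM concentration. Light output recorded by CCD imaging.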
Sequence of Luciferin 4-monooxygenase (Photinus pyralis) (P08659 whole entry, looked up): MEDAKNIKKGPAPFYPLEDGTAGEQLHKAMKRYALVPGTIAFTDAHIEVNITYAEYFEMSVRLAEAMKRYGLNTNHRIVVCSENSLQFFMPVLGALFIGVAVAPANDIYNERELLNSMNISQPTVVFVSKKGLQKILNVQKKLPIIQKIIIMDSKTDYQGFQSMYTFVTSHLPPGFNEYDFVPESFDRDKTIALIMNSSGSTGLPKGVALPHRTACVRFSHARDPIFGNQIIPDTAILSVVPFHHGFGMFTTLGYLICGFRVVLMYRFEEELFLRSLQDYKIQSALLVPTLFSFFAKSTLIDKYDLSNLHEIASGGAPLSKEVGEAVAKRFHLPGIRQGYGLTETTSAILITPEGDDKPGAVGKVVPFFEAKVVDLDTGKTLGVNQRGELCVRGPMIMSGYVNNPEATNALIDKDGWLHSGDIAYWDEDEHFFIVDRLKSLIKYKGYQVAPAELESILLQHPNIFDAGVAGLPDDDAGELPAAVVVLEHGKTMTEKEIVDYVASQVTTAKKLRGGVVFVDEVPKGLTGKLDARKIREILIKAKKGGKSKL
A short description of test [7]: qHTS assay to identify small molecule agonists of the constitutive androstane receptor (CAR) signaling pathway - cell viability counter screen (AID 1224836). Note: series mostly up to about 92 µM; nearly all actives have a fitted effect of over 45% in size. Summed up: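 Viability read-out: CellTiter-Fluor fluorescence after 23 h compound exposure at 37 C/5% CO2 in double-stable HepG2-CYP2B6-hCAR cells, with PK11195 present at 0.75 uM final; compounds tested in 15-point titration.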

The nature of test [8]: qHTS assay to identify small molecule antagonists of the constitutive androstane receptor (CAR) signaling pathway - cell viability counter screen (AID 1224837). Note: series mostly up to about 92 µM; nearly all actives have a fitted effect of over 45% in size. Summed up: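 Multiplexed cytotoxicity read-out for the CAR antagonist screen: double-stable HepG2-CYP2B6-hCAR cells co-treated with 50 nM CITCO (final) and compound over 15 concentrations, incubated 23 hr, then assessed by CellTiter-Fluor fluorescence.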

Test [9] deals with Nuclear receptor subfamily 1 group I member 3 (Homo sapiens) (UniProt Q14994). The experiment in a line: qHTS assay to identify small molecule antagonists of the constitutive androstane receptor (CAR) signaling pathway (AID 1224838). Note: nearly all actives have a fitted effect of over 40% in size. The procedure, abridged: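 Compounds were titrated across 15 concentrations onto HepG2 cells double-stably expressing hCAR and a CYP2B6-2.2kb reporter, together with 50 nM CITCO (final). After 24 h at 37 C, luciferase activity was measured by luminescence.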
Sequence of Nuclear receptor subfamily 1 group I member 3 (Homo sapiens) (Q14994 whole entry, looked up): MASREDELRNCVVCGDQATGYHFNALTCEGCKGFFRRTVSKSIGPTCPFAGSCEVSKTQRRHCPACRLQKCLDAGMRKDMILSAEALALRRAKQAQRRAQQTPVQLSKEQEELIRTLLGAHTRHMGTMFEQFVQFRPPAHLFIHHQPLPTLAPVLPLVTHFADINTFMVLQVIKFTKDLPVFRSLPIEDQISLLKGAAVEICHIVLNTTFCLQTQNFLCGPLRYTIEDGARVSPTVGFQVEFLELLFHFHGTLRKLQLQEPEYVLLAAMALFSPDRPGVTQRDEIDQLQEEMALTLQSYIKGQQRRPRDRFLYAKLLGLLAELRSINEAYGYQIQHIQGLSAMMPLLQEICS

The target is the same in test [10]. In words: qHTS assay to identify small molecule agonists of the constitutive androstane receptor (CAR) signaling pathway (AID 1224839). Note: nearly all actives have a fitted effect of over 15% in size. Note: potency is the fitted concentration of half-maximal effect. Summed up:
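Luminescence read-out (ONE-Glo, 30 min, room temperature) from double-stable HepG2-CYP2B6-hCAR cells exposed 24 h to 15-point compound series in presence of 0.75 uM PK11195 final.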

The nature of test [11]: qHTS assay to identify small molecule antagonists of the estrogen related receptor signaling pathway with the pleiotropic PPARgamma coactivator (PGC) from Tox21 10K library - cell viability counter screen (AID 1224840; active = well fitted cell-killing curve with a large enough effect in the repeat runs, not every such curve was filed as active; note: nearly all actives have a fitted effect of over 40% in size). The procedure, abridged:
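Step one, plate 2,000 PGC/ERR cells per well; step two, incubate 6 h at 37 C/5% CO2; step three, pin-transfer compounds; step four, incubate 17.5 h; step five, add CellTiter-Fluor and read fluorescence after 30 min.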

The nature of test [12]: qHTS assay to identify small molecule antagonists of the estrogen related receptor signaling pathway with the pleiotropic PPARgamma coactivator (PGC) from Tox21 10K library (AID 1224841; call rule not given here; note: series mostly up to about 92 µM; actives are mostly falling curves and most rising ones were filed inactive; nearly all actives have a fitted effect of over 50% in size). The procedure, abridged: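 Antagonism in this quantitative HTS is taken from loss of luciferase signal in PGC/ERR cells. Cells (2,000/well) are treated with compounds in DMSO after a 6 h settling period and read by One-Glo luminescence after 18 h.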

Test [13] is described as follows: qHTS assay to identify small molecule agonists of the estrogen related receptor signaling pathway with the pleiotropic PPARgamma coactivator (PGC) from Tox21 10K library (AID 1224842). Note: nearly all actives have a fitted effect of over 15% in size. The procedure, abridged: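 PGC/ERR reporter cell line, 2,000 cells per well, incubated 6 h at 37 C before 23 nL compound in DMSO was added. After 18 h at 37 C, One-Glo luminescence read following 30 min at room temperature.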

A short description of test [14]: qHTS assay to identify small molecule antagonists of the retinoic acid receptor (RAR) signaling pathway (AID 1159552; note: nearly all actives have a fitted effect of over 50% in size). Summed up:
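Luminescence from a RARE luciferase reporter in C3RL4 cells served as read-out. Cells received compounds together with 1 uM final retinol and incubated 6 hr at 37 C before detection reagent was added for 30 min at room temperature.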

In the case of `CC(COc1ccccc1)NC(C)C(O)c1ccc(O)cc1` (configuration not stated), the outcome in [1] and in test [3] was inactive. The Potency entry in test [2], in [4], in [5], in test [6], in test [7] and in test [8] was “inactive” each time. The Potency result in test [9], in [10], in test [11], in test [12] and in test [13] was “inactive” throughout.
`C/C=C1\[C@H]2C=C(C)C[C@]1(N)c1ccc(=O)[nH]c1C2`: the Potency entry in test [2], in test [4], in [5], in test [6], in test [7] and in test [8] was “inactive” in each case. Further, the Potency result in test [9] and in [10] was “inactive” each time. Also, the call in test [3] and in test [14] was inactive.
Take `CC(CC(C#N)(c1ccccc1)C(C)C)N(C)C` (configuration not stated): the result in test [1], in test [3] and in test [14] was inactive. Also, the Potency result in [2], in [4], in [5], in [6], in test [7] and in test [8] was “inactive” throughout. In addition, the Potency result in test [9], in test [10], in test [11] and in test [12] was “inactive” each time.
For `CC1(C)[C@@H]2CC[C@]3(C2)[C@@H]1C(=O)CCC3(C)C`, the call in test [1], in test [3] and in test [14] was inactive. Also, the Potency result in test [2], in test [4], in [5], in [6], in [7] and in test [8] was “inactive” in each case. In addition, the Potency result in test [9], in test [10] and in test [11] was “inactive” in each case.
For the molecule `CCCCCCCCCCCCCCCCC(=O)O`, the molecule was classed as inactive in test [1], in test [3] and in test [14]. Also, the Potency result in test [2], in test [4], in [5], in test [6], in test [7] and in [8] was “inactive” in each case. The Potency result in test [9], in test [10] and in [11] was “inactive” each time.
Take `Cc1ccc2ccccc2c1[N+](=O)[O-]`: the Potency result in test [2], in [4], in test [5], in test [6], in test [7] and in test [8] was “inactive” in each case. The Potency result in test [9], in test [10] and in [11] was “inactive” throughout. Also, the molecule was classed as inactive in [3] and in [14].
As for `Cc1c(Cl)cccc1[N+](=O)[O-]`, the Potency entry in [2], in [4], in test [5], in test [6], in [7] and in test [8] was “inactive” each time. Besides, the molecule was classed as inactive in test [3] and in test [14].
As for `O=C1C=CCCC1`, the Potency result in [2], in test [4], in [5], in test [6], in test [7] and in test [8] was “inactive” throughout. The Potency result in [9], in [10] and in [11] was “inactive” in each case. Besides, the call in test [3] and in test [14] was inactive.
In the case of `[O-][n+]1ccc(Cl)cc1`, the Potency entry in test [2], in test [4], in test [5], in test [6], in test [7] and in test [8] was “inactive” in each case. Moreover, the Potency entry in test [9] and in test [10] was “inactive” throughout. Moreover, the result in [3] and in test [14] was inactive.
Turning to `c1ccc(CCNc2nc(-c3ccccc3)cs2)cc1`, the outcome in test [1], in [3] and in [14] was inactive. Further, the Potency entry in test [2], in [5], in [7], in test [8], in test [9] and in [11] was “inactive” each time. Also, the Potency in test [4] is 2.11 µM (active); in [6], 3.47 µM (active); in test [10], 7.5 µM (active).
Take `COc1ccc(CN(CCN(C)C)c2ncccn2)cc1`: the molecule was called inactive in test [1], in test [3] and in test [14]. For the same molecule, the Potency result in test [2], in test [4], in test [5], in [6], in [7] and in [8] was “inactive” each time. Moreover, the Potency result in test [11] was “inactive”.
